Test results as given in the supplement of paper PMC8975748.
Counter-ions that a name gives are not always drawn.

What follows are compounds tested on Saccharomyces cerevisiae BY4741 SeMeCo community (assay: z-score of subpopulation abundance vs DMSO median, subpopulation auxotrophic for HM; higher = larger share of this subpopulation than in DMSO controls). Details: 10 µM; 24 h; SM minimal medium; subpopulation (auxotrophy): HM.
Experimental: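 Fluorescent four-plasmid SeMeCo (self-establishing metabolically cooperating S. cerevisiae BY4741 community; plasmids pH-mRuby2, pL-mWasabi, pU-eCFP, pM-TagRFP657) was grown 24 h in minimal SM medium with each Selleck FDA-approved drug at 10 µM in 384-well plates. Cells were fixed and imaged by high-content confocal microscopy. For each auxotrophic subpopulation (and the prototroph), a z-score gives the deviation from the DMSO vehicle-control population median.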
With O=C1c2cccc3c2[C@H](CCC3)CN1[C@@H]1CN2CCC1CC2 [Palonosetron HCl] the “z-score of subpopulation abundance” value was -0.69.
With CC1=C(C(=O)O)N2C(=O)[C@@H](NC(=O)[C@H](N)C3=CCC=CC3)[C@H]2SC1 [Cefradine] the “z-score of subpopulation abundance” value was -0.73.
In the case of CCCc1cc(C(N)=S)ccn1 [Protionamide], the “z-score of subpopulation abundance” value was 0.36.
For Clc1ccc(C(Cn2ccnc2)OCc2ccsc2Cl)c(Cl)c1 (stereo not given) [Tioconazole], the “z-score of subpopulation abundance” value was 3.87.
In the case of Cc1cc(NS(=O)(=O)c2ccc(N)cc2)no1 [Sulfamethoxazole], the “z-score of subpopulation abundance” value was 0.18.
For O=C(c1ccc(OCCN2CCCCC2)cc1)c1c(-c2ccc(O)cc2)sc2cc(O)ccc12 [Raloxifene HCl], the “z-score of subpopulation abundance” value was 0.58.
CCNC(=O)[C@@H]1CCCN1C(=O)[C@H](CCCNC(=N)N)NC(=O)[C@H](CC(C)C)NC(=O)[C@@H](CC(C)C)NC(=O)[C@H](Cc1ccc(O)cc1)NC(=O)[C@H](CO)NC(=O)[C@H](Cc1c[nH]c2ccccc12)NC(=O)[C@H](Cc1c[nH]cn1)NC(=O)[C@@H]1CCC(=O)N1 [Leuprolide Acetate] was tested, and the “z-score of subpopulation abundance” value was 0.95.
For CC[N+](CC)(CC)CC [Tetraethylammonium bromide], the “z-score of subpopulation abundance” value was 0.22.
With CN1[C@@H]2CC[C@H]1C[C@@H](OC(c1ccccc1)c1ccccc1)C2 [Benztropine mesylate] the “z-score of subpopulation abundance” value was -0.56.
With COc1c(N2C[C@@H]3CCCN[C@@H]3C2)c(F)cc2c(=O)c(C(=O)O)cn(C3CC3)c12 [Moxifloxacin HCl] the “z-score of subpopulation abundance” value was 0.67.
In the case of CN(C)CCOc1ccc(/C(=C(/CCCl)c2ccccc2)c2ccccc2)cc1 [Toremifene Citrate], the “z-score of subpopulation abundance” value was 0.66.
For O=C(CCCN1CCC(O)(c2ccc(Cl)cc2)CC1)c1ccc(F)cc1 [Haloperidol], the “z-score of subpopulation abundance” value was -0.68.
For CC[C@H]1OC(=O)C[C@@H](O)[C@H](C)[C@@H](O[C@@H]2O[C@H](C)[C@@H](O)[C@H](N(C)C)[C@H]2O)[C@@H](CCN2C[C@H](C)C[C@H](C)C2)C[C@@H](C)C(=O)/C=C/C(C)=C/[C@@H]1CO[C@@H]1O[C@H](C)[C@@H](O)[C@@H](OC)[C@H]1OC [Tilmicosin phosphate], the “z-score of subpopulation abundance” value was -0.03.
In the case of CN(C)CC/C=C1/c2ccccc2Sc2ccc(Cl)cc21 [Chlorprothixene], the “z-score of subpopulation abundance” value was -0.62.
For Fc1ccc([C@@H]2CCNC[C@H]2COc2ccc3c(c2)OCO3)cc1 [Paroxetine mesylate], the “z-score of subpopulation abundance” value was -0.77.
For Nc1c2c(nc3ccccc13)CCCC2 [Tacrine hydrochloride hydrate], the “z-score of subpopulation abundance” value was -0.01.
Cc1ccc(Sc2ccccc2N2CCNCC2)c(C)c1 was tested, and the “z-score of subpopulation abundance” value was -0.62.
In the case of CCn1cc(C(=O)O)c(=O)c2cc(F)c(N3CCNC(C)C3)c(F)c21 (stereo not given) [Lomefloxacin HCl], the “z-score of subpopulation abundance” value was 1.66.
In the case of CCOc1ccc2ccccc2c1C(=O)N[C@@H]1C(=O)N2[C@@H]1SC(C)(C)[C@@H]2C(=O)O [Nafcillin Sodium], the “z-score of subpopulation abundance” value was 0.22.
In the case of CC(C(O)c1ccc(O)cc1)N1CCC(Cc2ccccc2)CC1 (stereo not given) [Ifenprodil Tartrate], the “z-score of subpopulation abundance” value was -0.88.
COc1cc(NS(=O)(=O)c2ccc(N)cc2)ncn1 [Sulfamonomethoxine] was tested, and the “z-score of subpopulation abundance” value was -1.46.
For COCCCC/C(=N\OCCN)c1ccc(C(F)(F)F)cc1 [Fluvoxamine maleate], the “z-score of subpopulation abundance” value was -0.09.
With CO/N=C(\C(=O)N[C@@H]1C(=O)N2C(C(=O)O)=C(CSc3nc(=O)c(O)nn3C)CS[C@H]12)c1csc(N)n1 [Ceftriaxone Sodium Trihydrate] the “z-score of subpopulation abundance” value was -1.19.
Cc1nc2n(c(=O)c1CCN1CCC(c3noc4cc(F)ccc34)CC1)CCCC2 [Risperidone] was tested, and the “z-score of subpopulation abundance” value was 0.48.
In the case of O=C(O)CCc1nc(-c2ccccc2)c(-c2ccccc2)o1 [Oxaprozin], the “z-score of subpopulation abundance” value was -0.83.
In the case of CC(C)[C@H]1CC[C@H](C(=O)N[C@H](Cc2ccccc2)C(=O)O)CC1 [Nateglinide], the “z-score of subpopulation abundance” value was 0.65.
In the case of Cn1c(=O)c2[nH]cnc2n(C)c1=O [Aminophylline], the “z-score of subpopulation abundance” value was 0.42.
For Cc1c(C)c2c(c(C)c1O)CCC(C)(CCCC(C)CCCC(C)CCCC(C)C)O2 (stereo not given) [Vitamin E], the “z-score of subpopulation abundance” value was -1.28.
For Cc1nc(NC(=O)N2CCC[C@H]2C(N)=O)sc1-c1ccnc(C(C)(C)C(F)(F)F)c1 [Alpelisib (BYL719)], the “z-score of subpopulation abundance” value was 0.31.
CC(C)N1CCN(c2ccc(OCC3COC(Cn4cncn4)(c4ccc(Cl)cc4Cl)O3)cc2)CC1 (stereo not given) [Terconazole] was tested, and the “z-score of subpopulation abundance” value was -1.2.
In the case of CCN(CC)CCNC(=O)c1cc(S(C)(=O)=O)ccc1OC [Tiapride Hydrochloride], the “z-score of subpopulation abundance” value was 0.84.
In the case of C[C@H]1c2cccc(O)c2C(O)=C2C(=O)[C@]3(O)C(O)=C(C(N)=O)C(=O)[C@@H](N(C)C)[C@@H]3[C@@H](O)[C@@H]21 [Doxycycline], the “z-score of subpopulation abundance” value was -0.76.
With CCN(Cc1ccncc1)C(=O)C(CO)c1ccccc1 (stereo not given) [Tropicamide] the “z-score of subpopulation abundance” value was -0.12.
For CCC[C@@H]1C[C@@H](C(=O)N[C@@H]([C@H]2O[C@H](SC)[C@H](O)[C@@H](O)[C@H]2O)[C@@H](C)O)N(C)C1 [Lincomycin HCl], the “z-score of subpopulation abundance” value was -0.17.
For NC(=O)c1ncn([C@@H]2O[C@H](CO)[C@@H](O)[C@H]2O)n1 [Ribavirin], the “z-score of subpopulation abundance” value was -0.41.
With CC[C@H](C)C(=O)O[C@H]1C[C@@H](C)C=C2C=C[C@H](C)[C@H](CC[C@@H]3C[C@@H](O)CC(=O)O3)[C@H]21 [Lovastatin] the “z-score of subpopulation abundance” value was 0.4.
In the case of O=C1CCc2cc(OCCCCc3nnnn3C3CCCCC3)ccc2N1 [Cilostazol], the “z-score of subpopulation abundance” value was -0.41.
NC[C@H]1O[C@H](O[C@H]2[C@H](O)[C@@H](O[C@H]3O[C@H](CO)[C@@H](O)[C@H](N)[C@H]3O)[C@H](N)C[C@@H]2N)[C@H](O)[C@@H](O)[C@@H]1O [Kanamycin sulfate] was tested, and the “z-score of subpopulation abundance” value was 1.34.
With CN1CC(=O)N2[C@H](c3ccc4c(c3)OCO4)c3[nH]c4ccccc4c3C[C@@H]2C1=O [Tadalafil] the “z-score of subpopulation abundance” value was 0.83.
With COc1ccc(Cl)cc1C(=O)NCCc1ccc(S(=O)(=O)NC(=O)NC2CCCCC2)cc1 [Glyburide (Glibenclamide)] the “z-score of subpopulation abundance” value was 0.56.
